Screens as filed in PubChem BioAssay.
Shown are actives, neighbours in structure and some others; about 2.4% of the full set was active somewhere.
HTT promoter inh: inhibitors of huntingtin promoter activity. HEK293 HTT promoter firefly luciferase reporter, 24 h. AID 1508623. 48,000 compounds, 0.93% hits. Potency, µM (doses to about 57.5 µM), inactives show at the top dose activity change, negative = inhibition, most hits filed as inhibitors; note: potency is the fitted concentration of half-maximal effect; nearly all actives have a fitted effect of over 50% in size
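HEK293 luciferase promoter-reporter cells (2,500/well) plated 24 h, then compounds added at up to 57.5 uM final for 24 h at 37 °C. Firefly luminescence by Dual-Glo, normalized to vehicle (0%) and zero RLU (-100%).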
HTT-AS promoter: HTT-AS promoter activation. HEK293 HTT-AS promoter firefly luciferase reporter, 24 h; response scale: percent change from vehicle, -100% = no light. Potency, µM (titrated, usually from 57.5 µM), without a hit: at the top dose activity change, positive = activation, actives largely listed as activators. 48,000 compounds, 0.24% hits. AID 1508624; note: potency is the fitted concentration of half-maximal effect; nearly all actives have a fitted effect of over 55% in size
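Firefly luciferase signal from promoter-reporter HEK293 cells was scaled between vehicle (0%) and zero RLU (-100%). Compounds were tested at final concentrations of up to 57.5 uM over 24 h at 37 degrees C. PTC124 at 50 uM final served as control inhibitor.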
NTMT1 inhibitor: blocks human N-terminal methyltransferase 1 activity; Q9BV86; AID 1645870; 59,000 compounds, 2.5% hits; Potency, µM (highest dose often 114 µM), for inactives: at the highest dose activity change, negative = inhibition, actives largely listed as inhibitors; NTMT1 MTase-Glo SAH luminescence, purified enzyme;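 note: potency is the fitted concentration of half-maximal effect; plate controls were DMSO vehicle for no effect and no enzyme for full effect; nearly all actives have a fitted effect of over 65% in size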
DYRK1A inh-1: human DYRK1A kinase inhibition by ATP depletion readout. Potency, µM (series often up to 76.9 µM), for inactives: top-dose activity change, negative = inhibition, hits mostly inhibitors. recombinant DYRK1A, Kinase-Glo ATP depletion luminescence. 100 compounds, 80% hits. shares compounds with NTMT1 inhibitor
CLK4 inh-1: CLK4 kinase inhibition, SAR round 2; shares compounds with NTMT1 inhibitor; recombinant Clk4, Kinase-Glo ATP luminescence, 4.5 h; Potency, µM (series often up to 76.9 µM), inactives show at the top dose activity, negative = inhibition, actives largely listed as inhibitors; 90 compounds, 90% hits; AID 493204
CLK4 inh-2: blocks human CLK4 kinase in radiometric assay. shares compounds with NTMT1 inhibitor. Potency, µM, actives largely listed as inhibitors. 65 compounds, 100% hits. Reaction Biology kinase assay, 10 uM ATP. AID 504421; calls by dose curve
DYRK1A inh-2: inhibitors of human DYRK1A kinase. shares compounds with NTMT1 inhibitor. Reaction Biology kinase assay, 10 uM ATP. Potency, µM, usual class: inhibitors. 65 compounds, 90% hits. AID 504424;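 active = compounds that showed inhibition of Dyrk1a and received a fitted potency; inactive = compounds that showed no inhibition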
CLK2 inh: inhibitors of human CLK2 kinase | AID 504427 | 65 compounds, 90% hits | Reaction Biology kinase assay, 10 uM ATP | shares compounds with NTMT1 inhibitor | Potency, µM, usual class: inhibitors;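 active = compound that inhibits Clk2 kinase in the dose series, with an IC50 potency reported; inactive = no inhibition seen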
Target sequence (P49760 whole entry, looked up): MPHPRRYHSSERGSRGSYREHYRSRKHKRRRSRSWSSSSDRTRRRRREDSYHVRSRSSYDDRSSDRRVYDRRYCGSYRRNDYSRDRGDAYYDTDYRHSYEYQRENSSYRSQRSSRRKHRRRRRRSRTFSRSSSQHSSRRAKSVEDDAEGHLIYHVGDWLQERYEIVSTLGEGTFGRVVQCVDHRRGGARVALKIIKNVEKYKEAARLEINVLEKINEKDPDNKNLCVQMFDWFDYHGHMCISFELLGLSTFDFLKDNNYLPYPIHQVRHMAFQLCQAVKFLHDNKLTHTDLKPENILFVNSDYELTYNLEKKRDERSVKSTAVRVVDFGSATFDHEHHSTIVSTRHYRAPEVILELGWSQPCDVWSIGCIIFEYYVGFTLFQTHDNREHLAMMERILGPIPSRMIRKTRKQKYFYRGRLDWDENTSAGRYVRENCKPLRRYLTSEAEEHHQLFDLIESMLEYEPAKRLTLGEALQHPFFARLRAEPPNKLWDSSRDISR
CLK3 RBC: CLK3 kinase inhibition. shares compounds with NTMT1 inhibitor. recombinant CLK3 kinase assay, 10 uM ATP. Potency, µM, hits mostly inhibitors. 65 compounds, 40% hits;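 active = compounds that inhibited Clk3 enough in the ten-dose series to give a half-maximal potency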
DYRK1B inh: DYRK1B kinase inhibition; shares compounds with NTMT1 inhibitor; Recombinant Dyrk1b kinase assay, 10 uM ATP; Potency, µM, hits mostly inhibitors; 65 compounds, 80% hits; AID 504429;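 active = compounds whose dose response shows an inhibitor phenotype against the kinase Dyrk1b; inactive = compounds showing no inhibitor phenotype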
CLK1 RBC: CLK1 kinase inhibition; Potency, µM, actives largely listed as inhibitors; recombinant Clk1 kinase assay, 10 uM ATP; AID 504430; 65 compounds, 90% hits; shares compounds with NTMT1 inhibitor;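 active = compounds that block the splicing kinase Clk1 enough to give a fitted half-inhibition concentration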
NNMT counter: blocks human NNMT methyltransferase | 120 compounds, 10% hits | NNMT MTase-Glo luminescence, SAH detection | shares compounds with NTMT1 inhibitor | Potency, µM (doses to about 57.1 µM), inactives show at the highest dose activity, negative = inhibition, most hits filed as inhibitors
* marks the source's active call; other numbers are inactive results; i = inactive; ? = inconclusive; . = no result given; [ ] = dose if it differs, or a comment. Unless noted, calls come from the whole dose curve; as a rule, active = well fitted curve in the direction sought with a large enough effect; inconclusive = small, poorly fitted or top-dose-only effect, or another doubt; inactive = no such curve, though single readings can be large; an effect the other way counts as inactive or inconclusive.

SMILES | HTT promoter inh | HTT-AS promoter | NTMT1 inhibitor | others
CC(C)N(CCCNC(=O)Nc1ccc(C(C)(C)C)cc1)C[C@H]1O[C@@H](n2ccc3c(N)ncnc32)[C@H](O)[C@@H]1O | . | . | 13%[12.6 µM]
CCCN(Cc1cccs1)c1ncnc2ccc(-c3ccc4c(c3)OCO4)cc12 | . | . | ? | DYRK1A inh-1=0.82µM*
c1nc(N2CCC(N3CCCC3)CC2)c2cc(-c3ccc4c(c3)OCO4)ccc2n1 | . | . | ? | DYRK1A inh-1=23µM*;CLK4 inh-2=10*;DYRK1A inh-2=i;CLK2 inh=i;CLK3 RBC=i;DYRK1B inh=i;CLK1 RBC=15µM*
CCOC(=O)c1ccc(-c2ccc3ncnc(NCc4csc(C)n4)c3c2)o1 | . | . | -12% | DYRK1A inh-1=9.2µM*
Cc1ccccc1-n1nc(-c2c(-c3ccc(F)cc3)nn3c2NC[C@@H](CO)C3)ccc1=O | . | . | -14%[57.5 µM]
Cc1nnc(Nc2sc3c(c2-c2nc4ccccc4s2)CCNC3)o1 | . | . | -15%
Cc1occc1CNc1ncnc2ccc(-c3ccc4c(c3)OCO4)cc12 | . | . | ? | DYRK1A inh-1=0.092µM*;CLK4 inh-2=0.047*;DYRK1A inh-2=0.057µM*;CLK2 inh=2.7µM*;CLK3 RBC=6.5µM*;DYRK1B inh=0.43µM*;CLK1 RBC=0.086µM*
c1nc(OCc2cnc[nH]2)c2cc(-c3ccc4c(c3)OCO4)ccc2n1 | . | . | -10% | DYRK1A inh-1=8.2µM*
CCOC(=O)c1ccoc1-c1ccc2ncnc(NCc3ccc(C)o3)c2c1 | . | . | ? | DYRK1A inh-1=23µM*
O=C(Nc1ccc(-c2ccnc(Nc3ccc(N4CCOCC4)cc3)n2)cc1)C1CCCN1 (stereo not given) | . | . | -4%
CN(C)c1nc(NC2CCC(NCCc3ccc(Br)cc3OC(F)(F)F)CC2)nc2ccccc12 (stereo not given) | . | . | 35µM* | NNMT counter=22µM*
C=CCNC1=C2CC(C)CC(OC)C(O)C(C)/C=C(\C)C(OC(N)=O)C(OC)/C=C/C=C(\C)C(=O)NC(=CC1=O)C2=O (stereo not given) | . | . | -16%
CC1CCN(C(=O)CC#N)CC1N(C)c1ncnc2[nH]ccc12 (stereo not given) | . | . | 3%[57.5 µM]
COc1ccc(CCN(C)CCCOc2nsc(-c3ccccc3)n2)cc1OC | . | . | -4%[57.5 µM]
CC(=O)Nc1c(C)nn(-c2ccccc2)c1N1CCC(C(=O)Nc2cccc(C(F)(F)F)c2)CC1 | -24% | 6% | -11%
CC(C)NC[C@H](O)COc1ccc(CCOCC2CC2)cc1 | . | . | 11%[57.5 µM]
Cc1c(F)cccc1NC(=O)Nc1ccc(Cl)c(S(=O)(=O)[C@H]2CCCNC2)c1O | . | . | 12%
Cc1noc(C)c1-c1ccc2ncnc(NCc3ccccc3F)c2c1 | . | . | -15%
